Experiment [1] concerns the target Paired box protein Pax-6 (Homo sapiens) (UniProt P26367). In words: ATG_Pax6_CIS: Attagene CIS-FACTORIAL HepG2 Assay for human Paired Box 6 (PAX6) (AID 2282956). To be noted: HepG2 CIS-FACTORIAL PAX6 reporter transcription, RNA readout; actives raise or lower the signal. In a few lines:
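Transient MRTU transfection of HepG2 → compound exposure 24 h → TriZol RNA, oligo(dT) RT → PCR, 6-FAM primer extension, HpaI cut → capillary electrophoresis; activity fitted both directions against DMSO.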

Experiment [2] can be described thus: ATG_PXRE_CIS: Attagene CIS-FACTORIAL HepG2 Assay for human Pregnane X Receptor Element (PXRE) (AID 2282957). The following applies: HepG2 Attagene CIS-FACTORIAL PXRE reporter, mRNA; actives raise or lower the signal. In short, it runs like this:
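Transfect HepG2 with MRTUs (cis promoter elements); dose chemical, incubate 24 h; isolate RNA, RT with oligo(dT), PCR, 6-FAM label, HpaI cut, CE. Gain/loss fit vs DMSO.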

Experiment [3] is described as follows: ATG_Sox_CIS: Attagene CIS-FACTORIAL HepG2 Assay for human SRY-box transcription factor (SOX) (AID 2282960). The following applies: HepG2 Attagene cis-factorial SOX reporter, mRNA; actives raise or lower the signal. In short, it runs like this: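 Fluorescence-labelled cDNA fragments from reporter transcripts, sized by CE, give the signal. Cells: HepG2, transiently transfected with cis-regulated reporter units. Exposure 24 h; DMSO negative control; bidirectional curve fitting.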

Experiment [4] addresses Transcription factor Sp1 (Homo sapiens) (UniProt P08047). Kind of experiment: ATG_Sp1_CIS: Attagene CIS-FACTORIAL HepG2 Assay for human Specificity Protein 1 (Sp1) (AID 2282961). The following applies: HepG2 Sp1 cis-reporter transcription, actives raise or lower the signal. In short, it runs like this:
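Chemicals are dosed onto HepG2 cells transfected with multiple cis-promoter reporter constructs, and after 24 h reporter RNA is reverse-transcribed, PCR-amplified and resolved by capillary electrophoresis for fluorescence quantitation; activity is scored up or down against DMSO.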

Experiment [5] in a line: ATG_SREBP_CIS: Attagene CIS-FACTORIAL HepG2 Assay for human Sterol Regulatory Element Binding (SREBP) (AID 2282962). To be noted: HepG2 Attagene cis-factorial SREBP reporter, mRNA; actives raise or lower the signal. In short, it runs like this:
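Transfected HepG2 (cis-regulated reporter library, endogenous TFs) → compound 24 h → total RNA → oligo(dT) RT → reporter-specific PCR → FAM primer extension, HpaI cut → CE fluorescence. Fit bidirectional vs DMSO.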

Experiment [6] deals with Signal transducer and activator of transcription 3 (Homo sapiens) (UniProt P40763). In words: ATG_STAT3_CIS: Attagene CIS-FACTORIAL HepG2 Assay for human Signal Transducer and Activator of Transcription 3 (STAT3) (AID 2282963). The following applies: HepG2, Attagene cis-factorial STAT3 reporter transcription; actives raise or lower the signal. In a few lines: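 Values derive from bidirectional fits relative to DMSO of reporter mRNA levels, measured by RT-PCR with capillary electrophoresis, in HepG2 cells carrying transiently transfected cis-regulated reporter units and exposed 24 h.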
Sequence of Signal transducer and activator of transcription 3 (Homo sapiens) (P40763 whole entry, looked up): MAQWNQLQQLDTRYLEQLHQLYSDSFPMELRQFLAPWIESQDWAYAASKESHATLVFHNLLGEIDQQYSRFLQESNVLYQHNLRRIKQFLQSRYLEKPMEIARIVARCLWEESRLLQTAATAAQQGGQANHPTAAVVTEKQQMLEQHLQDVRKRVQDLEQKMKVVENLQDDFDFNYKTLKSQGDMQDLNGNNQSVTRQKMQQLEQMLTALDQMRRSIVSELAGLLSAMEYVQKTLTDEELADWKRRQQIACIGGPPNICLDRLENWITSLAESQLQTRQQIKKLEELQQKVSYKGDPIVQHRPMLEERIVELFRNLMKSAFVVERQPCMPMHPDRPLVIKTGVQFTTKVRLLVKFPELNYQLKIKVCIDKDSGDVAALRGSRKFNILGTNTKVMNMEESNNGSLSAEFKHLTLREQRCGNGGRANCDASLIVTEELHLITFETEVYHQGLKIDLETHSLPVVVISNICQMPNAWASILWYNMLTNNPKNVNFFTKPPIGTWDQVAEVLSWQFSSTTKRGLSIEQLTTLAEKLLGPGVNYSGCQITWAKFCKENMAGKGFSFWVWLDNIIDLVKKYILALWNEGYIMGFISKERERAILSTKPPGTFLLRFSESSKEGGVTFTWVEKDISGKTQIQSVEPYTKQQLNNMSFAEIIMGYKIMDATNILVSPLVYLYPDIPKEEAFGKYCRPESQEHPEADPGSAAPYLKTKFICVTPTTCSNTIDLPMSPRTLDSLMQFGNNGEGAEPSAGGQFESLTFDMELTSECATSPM

A short description of experiment [7]: ATG_TCF_b_cat_CIS: Attagene CIS-FACTORIAL HepG2 Assay for human T-Cell-Factor with beta-catenin (TCF/b-cat) (AID 2282965). The following applies: HepG2 TCF/beta-catenin cis-reporter transcription, actives raise or lower the signal. In a few lines: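 HepG2, transient MRTU transfection, cis-element-driven reporters (endogenous TFs). 24 h compound exposure. Readout: reporter mRNA by RT-PCR + 6-FAM primer extension, HpaI digest, capillary electrophoresis. Gain/loss fit vs DMSO baseline.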

The nature of experiment [8]: ATG_TAL_CIS: Attagene CIS-FACTORIAL HepG2 Assay for human TAL Basal Promoter (AID 2282966).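 Note: background control endpoint measuring basal TAL promoter reporter mRNA not a specific factor.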 The following applies: HepG2 Attagene cis-factorial TAL promoter reporter; actives raise or lower the signal. In short, it runs like this: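 Fluorescence of labelled reporter cDNA fragments, resolved by capillary electrophoresis, gave the readout. Human HepG2 liver cells carried transiently transfected cis-element reporter units and were treated for 24 hours; activity was fitted bidirectionally against DMSO.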

The nature of experiment [9]: ATG_TGFb_CIS: Attagene CIS-FACTORIAL HepG2 Assay for human Transforming Growth Factor (TGF) (AID 2282967). To be noted: HepG2 Attagene CIS TGFb reporter, mRNA transcription; actives raise or lower the signal. In short, it runs like this: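 Transient MRTU transfection of HepG2 (FuGene 6). Dose 24 h. TriZol RNA, oligo(dT) RT, PCR, 6-FAM primer extension, HpaI cut, CE. Bidirectional fit, DMSO = baseline.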

The nature of experiment [10]: ATG_VDRE_CIS: Attagene CIS-FACTORIAL HepG2 Assay for human Vitamin D Receptor Element (VDRE) (AID 2282968). The following applies: HepG2 VDRE cis-reporter transcription, actives raise or lower the signal. In short, it runs like this: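 Cell-based multiplexed reporter format in human liver HepG2 cells, 24 h post-dose. Fluorescence from capillary electrophoresis of reporter cDNA gives the signal, with DMSO as negative control and baseline.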

Experiment [11] deals with Estrogen receptor (Homo sapiens) (UniProt P03372). In words: ATG_ERa_TRANS: Attagene TRANS-FACTORIAL HepG2 Assay for human Estrogen Receptor alpha (ERa) (AID 2282970; active = hit-call score of the fitted dose curve at least 0.9, where 1 is the maximum). To be noted: HepG2 Attagene TRANS ERa GAL4 reporter, mRNA. In short, it runs like this:
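Human liver HepG2, transient transfection of multiple GAL4-UAS reporter units; TRANS format (exogenous NR-Gal4 chimera). 24 h dosing. Readout: reporter mRNA, RT-PCR, 6-FAM primer extension, HpaI digest, capillary electrophoresis. Positive direction vs DMSO.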

Experiment [12] has as its target X-box-binding protein 1 (Homo sapiens) (UniProt P17861). In words: ATG_Xbp1_CIS: Attagene CIS-FACTORIAL HepG2 Assay for human X-box Binding Protein 1 (XBP1) (AID 2282972). To be noted: HepG2 XBP1 cis-element reporter, Attagene multiplex; actives raise or lower the signal. In short, it runs like this:
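HepG2, transient MRTU transfection (cis-promoter driven), 24 h compound exposure. Total RNA → oligo(dT) RT → PCR → 6-FAM labeling → HpaI cut → CE. Bidirectional fit vs DMSO.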

Experiment [13] can be described thus: ATG_M_19_TRANS: Attagene TRANS-FACTORIAL HepG2 Assay for M19 Transcription Factor (Internal Marker) (AID 2282974; active = hit-call score of the fitted dose curve at least 0.9, where 1 is the maximum). The following applies: HepG2 Attagene TRANS-FACTORIAL M19 internal marker reporter. In a few lines:
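Multiplexed TRANS format: HepG2 liver cells bearing transient GAL4-UAS reporter units, chemical treatment 24 h, reporter transcripts quantified by RT-PCR plus capillary electrophoresis. DMSO defines baseline.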

Experiment [14] addresses Estrogen-related receptor gamma (Homo sapiens) (UniProt P62508). In words: ATG_ERRg_TRANS: Attagene TRANS-FACTORIAL HepG2 Assay for human Estrogen-Related Receptor gamma (ERRg) (AID 2282977; active = hit-call score of the fitted dose curve at least 0.9, where 1 is the maximum;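 note: hits increase reporter signal over DMSO so potencies reflect activators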). To be noted: HepG2 Attagene TRANS reporter, ERRg transactivation. In a few lines:
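HepG2 cells transiently transfected with multiplexed GAL4-UAS reporter units and chimeric NR-Gal4 constructs were exposed to test chemicals for 24 h. Reporter mRNA was measured by RT-PCR, 6-FAM primer extension, HpaI digestion and capillary electrophoresis; gain-of-signal versus DMSO.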

Experiment [15] in a line: ATG_RORE_CIS: Attagene CIS-FACTORIAL HepG2 Assay for human RAR-related Orphan Receptor Element (RORE) (AID 2282959). To be noted: HepG2 Attagene cis-factorial RORE reporter, mRNA; actives raise or lower the signal. In short, it runs like this:
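Transfect HepG2 with MRTUs; treat 24 h; extract RNA; RT with oligo(dT); PCR with reporter-specific primers; 6-FAM primer extension; HpaI digest 2 h at 37 C; capillary electrophoresis. Fit vs DMSO, bidirectional.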

Experiment [16] is described as follows: ATG_TA_CIS: Attagene CIS-FACTORIAL HepG2 Assay for human TA Basal Promoter (AID 2282964). To be noted: HepG2 Attagene CIS-factorial TA basal promoter reporter; actives raise or lower the signal. In a few lines: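 Read-out: fluorescent reporter-transcript fragments resolved by capillary electrophoresis after RT-PCR and HpaI digestion. Source: HepG2 cells carrying transiently transfected multi-reporter cis constructs, treated 24 h. Endpoint fitted bidirectionally relative to DMSO.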

The target of experiment [17] is Nuclear receptor subfamily 1 group I member 3 (Homo sapiens) (UniProt Q14994). Kind of experiment: ATG_CAR_TRANS: Attagene TRANS-FACTORIAL HepG2 Assay for human Constitutive Androstane Receptor (CAR) (AID 2282969; active = hit-call score of the fitted dose curve at least 0.9, where 1 is the maximum;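 note: activators raise reporter mRNA above DMSO so AC50 marks induction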). The following applies: HepG2 Attagene TRANS-FACTORIAL CAR reporter. In a few lines:
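HepG2 cells transiently transfected with GAL4-UAS reporter units; TRANS format reads activity of exogenous chimeric NR-Gal4 protein. After 24 h dosing, reporter mRNA quantified by RT-PCR, 6-FAM labelling and capillary electrophoresis; gain of signal fitted against DMSO.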

Experiment [18] addresses Steroid hormone receptor ERR1 (Homo sapiens) (UniProt P11474). In words: ATG_ERRa_TRANS: Attagene TRANS-FACTORIAL HepG2 Assay for human Estrogen-Related Receptor alpha (ERRa) (AID 2282971; active = hit-call score of the fitted dose curve at least 0.9, where 1 is the maximum). To be noted: HepG2 Attagene TRANS reporter, ERRa transactivation. In short, it runs like this: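 Reporter transcript induction was quantified by RT-PCR and capillary electrophoresis of FAM-labelled, HpaI-cut products after 24 h treatment of HepG2 cells carrying transiently transfected GAL4-UAS reporter units and an exogenous ERRa-Gal4 fusion; activity scored as increase over DMSO.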

Experiment [19] can be described thus: ATG_GAL4_TRANS: Attagene TRANS-FACTORIAL HepG2 Assay for GAL4 (Internal Marker) (AID 2282976; active = hit-call score of the fitted dose curve at least 0.9, where 1 is the maximum). To be noted: HepG2 Attagene TRANS GAL4 internal marker reporter. In a few lines: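 First, HepG2 cells were transfected with reporter units under GAL4-UAS control. Next, they were treated with chemical for 24 h. Finally, RNA was reverse-transcribed, PCR-amplified, FAM-labelled and resolved by capillary electrophoresis, with induction scored against DMSO.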

This is an account of results in PubChem BioAssay (EPA / NIEHS).

Inconclusive results are not listed. Activity calls are given as the source filed them. Rule for the calls, unless noted: active = hit-call score of the fitted dose curve at least 0.9, where 1 is the maximum; inactive = score below 0.9.

Sequence of X-box-binding protein 1 (Homo sapiens) (P17861 whole entry, looked up): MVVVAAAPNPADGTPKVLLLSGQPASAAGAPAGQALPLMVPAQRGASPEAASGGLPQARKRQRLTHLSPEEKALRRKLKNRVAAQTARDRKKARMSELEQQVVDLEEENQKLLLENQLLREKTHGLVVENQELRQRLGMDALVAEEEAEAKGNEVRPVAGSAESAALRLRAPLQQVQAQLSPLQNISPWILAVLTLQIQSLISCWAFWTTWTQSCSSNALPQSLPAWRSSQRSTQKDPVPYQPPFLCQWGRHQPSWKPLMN
Sequence of Transcription factor Sp1 (Homo sapiens) (P08047 whole entry, looked up): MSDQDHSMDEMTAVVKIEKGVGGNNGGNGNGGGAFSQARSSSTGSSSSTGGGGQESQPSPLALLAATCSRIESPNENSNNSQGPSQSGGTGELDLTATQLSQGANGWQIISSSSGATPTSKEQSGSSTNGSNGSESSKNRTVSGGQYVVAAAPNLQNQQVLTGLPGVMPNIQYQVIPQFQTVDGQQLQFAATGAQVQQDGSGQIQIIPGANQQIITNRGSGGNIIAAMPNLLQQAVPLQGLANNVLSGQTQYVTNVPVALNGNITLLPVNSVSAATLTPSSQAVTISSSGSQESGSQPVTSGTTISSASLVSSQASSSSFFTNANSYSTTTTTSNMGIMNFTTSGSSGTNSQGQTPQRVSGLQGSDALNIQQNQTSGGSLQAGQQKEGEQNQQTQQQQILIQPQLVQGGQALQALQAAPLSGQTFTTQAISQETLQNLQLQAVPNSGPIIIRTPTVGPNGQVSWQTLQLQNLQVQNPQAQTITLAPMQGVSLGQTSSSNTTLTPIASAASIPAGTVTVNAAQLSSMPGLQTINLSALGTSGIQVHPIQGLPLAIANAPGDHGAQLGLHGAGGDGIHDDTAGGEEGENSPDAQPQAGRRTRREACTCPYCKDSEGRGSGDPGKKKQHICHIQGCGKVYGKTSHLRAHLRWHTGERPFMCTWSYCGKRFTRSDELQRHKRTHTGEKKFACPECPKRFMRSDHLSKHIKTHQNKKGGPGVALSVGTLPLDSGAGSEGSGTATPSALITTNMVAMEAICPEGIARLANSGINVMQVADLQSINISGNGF
Sequence of Estrogen receptor (Homo sapiens) (P03372 whole entry, looked up, the tested form may be a part): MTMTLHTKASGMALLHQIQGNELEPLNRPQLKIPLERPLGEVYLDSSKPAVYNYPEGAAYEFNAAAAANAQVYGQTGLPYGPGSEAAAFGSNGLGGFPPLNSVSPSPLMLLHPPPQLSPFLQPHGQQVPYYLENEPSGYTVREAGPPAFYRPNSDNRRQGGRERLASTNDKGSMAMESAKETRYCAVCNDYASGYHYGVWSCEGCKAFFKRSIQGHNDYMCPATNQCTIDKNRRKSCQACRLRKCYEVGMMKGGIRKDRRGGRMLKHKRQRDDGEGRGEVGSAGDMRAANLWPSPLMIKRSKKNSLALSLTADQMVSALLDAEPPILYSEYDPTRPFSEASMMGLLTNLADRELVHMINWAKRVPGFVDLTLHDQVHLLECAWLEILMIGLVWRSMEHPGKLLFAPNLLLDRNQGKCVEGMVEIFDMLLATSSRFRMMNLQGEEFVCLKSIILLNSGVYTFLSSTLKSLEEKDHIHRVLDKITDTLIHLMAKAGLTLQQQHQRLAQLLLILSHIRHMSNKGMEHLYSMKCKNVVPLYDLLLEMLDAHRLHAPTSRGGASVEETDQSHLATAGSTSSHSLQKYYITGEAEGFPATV
Sequence of Paired box protein Pax-6 (Homo sapiens) (P26367 whole entry, looked up): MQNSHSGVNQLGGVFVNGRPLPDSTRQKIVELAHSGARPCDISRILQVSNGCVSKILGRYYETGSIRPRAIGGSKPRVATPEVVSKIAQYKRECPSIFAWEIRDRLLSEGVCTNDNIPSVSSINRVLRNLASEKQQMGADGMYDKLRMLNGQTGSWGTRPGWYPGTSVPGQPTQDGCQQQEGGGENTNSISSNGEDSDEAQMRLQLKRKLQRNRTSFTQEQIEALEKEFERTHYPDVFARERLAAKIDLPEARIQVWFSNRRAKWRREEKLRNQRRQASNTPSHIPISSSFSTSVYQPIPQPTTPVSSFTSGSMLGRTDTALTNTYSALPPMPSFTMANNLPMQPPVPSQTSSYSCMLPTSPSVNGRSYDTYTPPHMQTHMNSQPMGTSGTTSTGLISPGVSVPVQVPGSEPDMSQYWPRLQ
Sequence of Nuclear receptor subfamily 1 group I member 3 (Homo sapiens) (Q14994 whole entry, looked up, the tested form may be a part): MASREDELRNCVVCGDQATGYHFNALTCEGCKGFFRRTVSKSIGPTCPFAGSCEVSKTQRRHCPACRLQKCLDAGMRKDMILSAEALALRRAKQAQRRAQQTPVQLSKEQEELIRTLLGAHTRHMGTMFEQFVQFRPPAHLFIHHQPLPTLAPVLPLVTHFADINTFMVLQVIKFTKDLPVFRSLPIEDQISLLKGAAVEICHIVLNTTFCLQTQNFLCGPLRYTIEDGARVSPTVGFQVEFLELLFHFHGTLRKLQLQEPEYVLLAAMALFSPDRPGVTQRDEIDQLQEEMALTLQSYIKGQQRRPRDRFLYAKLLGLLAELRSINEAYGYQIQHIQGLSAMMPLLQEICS
Sequence of Steroid hormone receptor ERR1 (Homo sapiens) (P11474 whole entry, looked up, the tested form may be a part): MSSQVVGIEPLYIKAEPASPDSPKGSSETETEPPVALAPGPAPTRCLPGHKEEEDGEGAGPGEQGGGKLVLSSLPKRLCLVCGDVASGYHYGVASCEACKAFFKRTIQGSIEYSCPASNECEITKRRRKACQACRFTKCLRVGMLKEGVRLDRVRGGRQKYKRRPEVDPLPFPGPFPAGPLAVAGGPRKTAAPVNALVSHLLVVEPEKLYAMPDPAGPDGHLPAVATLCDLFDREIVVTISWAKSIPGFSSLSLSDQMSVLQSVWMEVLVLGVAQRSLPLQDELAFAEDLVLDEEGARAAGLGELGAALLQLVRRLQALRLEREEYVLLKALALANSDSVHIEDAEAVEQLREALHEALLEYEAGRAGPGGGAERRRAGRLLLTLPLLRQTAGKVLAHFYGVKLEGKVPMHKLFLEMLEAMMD
Sequence of Estrogen-related receptor gamma (Homo sapiens) (P62508 whole entry, looked up, the tested form may be a part): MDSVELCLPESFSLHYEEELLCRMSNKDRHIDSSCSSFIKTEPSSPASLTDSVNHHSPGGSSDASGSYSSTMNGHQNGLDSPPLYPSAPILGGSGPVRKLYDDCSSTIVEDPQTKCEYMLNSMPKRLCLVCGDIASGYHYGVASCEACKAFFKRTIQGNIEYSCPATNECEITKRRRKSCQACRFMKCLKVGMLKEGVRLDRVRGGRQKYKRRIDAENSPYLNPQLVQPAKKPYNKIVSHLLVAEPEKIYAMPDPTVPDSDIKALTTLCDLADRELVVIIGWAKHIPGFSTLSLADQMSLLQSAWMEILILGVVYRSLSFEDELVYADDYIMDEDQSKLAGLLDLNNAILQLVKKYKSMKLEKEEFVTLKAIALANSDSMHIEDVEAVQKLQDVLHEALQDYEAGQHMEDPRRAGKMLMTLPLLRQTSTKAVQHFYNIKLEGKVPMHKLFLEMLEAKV

Regarding `CCOC(=O)Cc1cccc2ccccc12`, the outcome in experiment [1], in experiment [3], in experiment [4], in experiment [5], in experiment [6] and in experiment [7] was inactive. For the same molecule, the molecule was called inactive in [8], in [9], in experiment [10], in [11], in experiment [12] and in [13]. In experiment [14], the molecule was called inactive. For the same molecule, in [2], the AC50 was 71.7 µM (active).

On to `O=C(Nc1ccccc1SSc1ccccc1NC(=O)c1ccccc1)c1ccccc1`, for which the molecule was called inactive in experiment [1], in experiment [3], in experiment [5], in experiment [6], in [16] and in experiment [7]. Also, the call in experiment [8], in experiment [9], in experiment [17], in experiment [11], in experiment [18] and in experiment [12] was inactive. For the same molecule, the molecule was classed as inactive in experiment [13]. Also, the half-maximal activity concentration (AC50) in experiment [2] is 4.44 µM (active); in [15], 2.56 µM (active).

As for `CC1=NC(C)OC1C` (configuration not stated), the call in [1], in experiment [15], in experiment [3], in [4], in experiment [5] and in experiment [6] was inactive. Also, the call in [16], in experiment [8], in experiment [12], in experiment [13] and in experiment [19] was inactive. Also, the AC50 in experiment [2] is 7.08 µM (active); in experiment [7] it was 100 µM (active).

Turning to `CNC(=S)N(C)C`, the outcome in experiment [1], in experiment [2], in [15], in [3], in experiment [4] and in experiment [5] was inactive. Besides, the outcome in experiment [6], in experiment [16], in experiment [7], in experiment [9], in [10] and in experiment [17] was inactive. The molecule was classed as inactive in experiment [11], in [12] and in experiment [19].

Usually AC50 stands for the midpoint of the concentration-response curve, whichever way the signal moves.
